Measurements as given in the supplement of paper PMC10849652.
The full data set covers some 8,800 targets. This sample favours those with a hit. About 0.5% of all pairs of compound and target were hits.

Assays:
Assay in all cases: log2 fold change, soluble protein after heating vs DMSO (PISA); higher = thermal stabilisation; K562 lysate, 10 uM; active = over 0.2 and 3.5 SD of the protein, either way, in both replicates (recomputed)
alvocidib = compound: CN1CC[C@H](c2c(O)cc(O)c3c(=O)cc(-c4ccccc4Cl)oc23)[C@H](O)C1 [alvocidib]
In short: (§1)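 Log-two fold change in thermal stability relative to solvent controls is reported from duplicates. For each sample, crude K562 extract from dounce-homogenised pellets in PBS pH 7.4 with 1 mM MgCl2, at 1 mg/mL protein, was treated with 10 μM compound for 30 min. Aliquots heated for 3 min across 48°C-58°C were pooled, brought to 0.5% NP-40 at 4°C and cleared at 21,000xg for 90 min. The supernatant was quantified by TMTpro 16plex LC-MS/MS with channel sums equalised.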

[1] = compound: CNC(=O)C1=CC=CC=C1NC2=NC(=NC=C2Cl)NC3=C(C=C(C=C3)N4CCOCC4)OC
In short: as §1

alisertib = compound: COc1cc(Nc2ncc3c(n2)-c2ccc(Cl)cc2C(c2c(F)cccc2OC)=NC3)ccc1C(=O)O [alisertib]
In short: as §1

[2] = compound: COc1cc2nc(-c3cc(F)ccc3O)nc(N[C@@H]3CNC[C@H]3C(C)(C)O)c2cc1OC
In short: as §1

gefitinib = compound: COc1cc2ncnc(Nc3ccc(F)c(Cl)c3)c2cc1OCCCN1CCOCC1 [gefitinib]
In short: as §1

lapatinib = compound: CS(=O)(=O)CCNCc1ccc(-c2ccc3ncnc(Nc4ccc(OCc5cccc(F)c5)c(Cl)c4)c3c2)o1 [lapatinib]
In short: as §1

[3] = compound: C[C@H](C1=CC=C(C=C1)C(=O)NC2=C3C=CNC3=NC=C2)N
In short: as §1

gandotinib = compound: Cc1cc(Nc2cc(CN3CCOCC3)c3nc(C)c(Cc4ccc(Cl)cc4F)n3n2)n[nH]1 [gandotinib]
In short: as §1

[4] = compound: Cc1cccc(CC(=O)N2CCc3c2ccc(-c2cn(C)c4ncnc(N)c24)c3F)n1
In short: as §1

Tubastatin A = compound: CN1CCc2c(c3ccccc3n2Cc2ccc(C(=O)NO)cc2)C1 [Tubastatin A]
In short: as §1

encorafenib = compound: COC(=O)N[C@@H](C)CNc1nccc(-c2cn(C(C)C)nc2-c2cc(Cl)cc(NS(C)(=O)=O)c2F)n1 [encorafenib]
In short: as §1

[5] = compound: COC(=O)[C@H](CCSC)NC(=O)C1=C(C=C(C=C1)NC[C@H](CS)N)C2=CC=CC=C2
In short: as §1

pictilisib = compound: CS(=O)(=O)N1CCN(Cc2cc3nc(-c4cccc5[nH]ncc45)nc(N4CCOCC4)c3s2)CC1 [pictilisib]
In short: as §1

crizotinib = compound: C[C@@H](Oc1cc(-c2cnn(C3CCNCC3)c2)cnc1N)c1c(Cl)ccc(F)c1Cl [crizotinib]
In short: as §1

tozasertib = compound: Cc1cc(Nc2cc(N3CCN(C)CC3)nc(Sc3ccc(NC(=O)C4CC4)cc3)n2)n[nH]1 [tozasertib]
In short: as §1

doramapimod = compound: Cc1ccc(-n2nc(C(C)(C)C)cc2NC(=O)Nc2ccc(OCCN3CCOCC3)c3ccccc23)cc1 [doramapimod]
In short: as §1

bafetinib = compound: Cc1ccc(NC(=O)c2ccc(CN3CC[C@H](N(C)C)C3)c(C(F)(F)F)c2)cc1Nc1nccc(-c2cncnc2)n1 [bafetinib]
In short: as §1

defactinib = compound: CNC(=O)c1ccc(Nc2ncc(C(F)(F)F)c(NCc3nccnc3N(C)S(C)(=O)=O)n2)cc1 [defactinib]
In short: as §1

[6] = compound: CNc1nc(-c2ccc3c(N)n[nH]c3c2)cc(N2C[C@@H](C(=O)NC3CCCCC3)CC[C@H]2C)n1
In short: as §1

duvelisib = compound: C[C@H](Nc1ncnc2nc[nH]c12)c1cc2cccc(Cl)c2c(=O)n1-c1ccccc1 [duvelisib]
In short: as §1

Measured: log2 fold change

GCA (UniProt P28676)
Chain of UniProt P28676 (P28676 whole entry, looked up): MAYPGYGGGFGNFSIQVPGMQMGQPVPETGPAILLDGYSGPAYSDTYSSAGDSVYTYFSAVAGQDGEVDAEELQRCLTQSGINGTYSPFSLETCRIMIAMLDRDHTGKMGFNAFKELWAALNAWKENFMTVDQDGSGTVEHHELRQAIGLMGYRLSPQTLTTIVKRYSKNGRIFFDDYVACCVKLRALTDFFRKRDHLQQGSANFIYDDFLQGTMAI
inactive: alvocidib -0.016 | [1] -0.035 | alisertib -0.038 | [2] -0.253 | gefitinib -0.197 | lapatinib 0.016 | [3] -0.091 | gandotinib -0.073 | [4] 0.057

GART (UniProt C9JZG2)
inactive: alvocidib -0.071 | Tubastatin A 0.018 | encorafenib 0.038 | [5] 0.088 | alisertib 0.121 | [2] -0.056 | gefitinib 0.281 | lapatinib -0.131 | pictilisib 0.019 | crizotinib -0.245 | [3] -0.371 | gandotinib 0.02 | tozasertib 0.037 | doramapimod 0.166 | bafetinib 0.026 | [4] 0.19

GAA (UniProt P10253)
active: defactinib -0.513
inactive: alvocidib -0.006 | Tubastatin A 0.098 | [1] -0.047 | encorafenib 0.097 | [5] -0.15 | alisertib -0.117 | [2] 0.089 | gefitinib -0.043 | lapatinib 0.083 | pictilisib 0.034 | crizotinib -0.098 | [3] -0.018 | gandotinib 0.04 | tozasertib -0.027 | doramapimod -0.099 | bafetinib 0.081 | [4] -0.04

DUSP22 isoform 2 (UniProt Q9NRW4)
Chain of UniProt Q9NRW4 (Q9NRW4 whole entry, looked up): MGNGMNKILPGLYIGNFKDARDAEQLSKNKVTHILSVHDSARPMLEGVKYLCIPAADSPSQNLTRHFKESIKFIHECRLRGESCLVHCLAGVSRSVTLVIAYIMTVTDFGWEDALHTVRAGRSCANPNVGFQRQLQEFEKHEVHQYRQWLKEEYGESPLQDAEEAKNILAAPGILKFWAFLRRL
inactive: alvocidib 0.034 | Tubastatin A -0.079 | [1] -0.066 | defactinib -0.085 | [6] 0.043 | alisertib 0.18 | [2] -0.11 | gefitinib -0.101 | lapatinib 0.031 | pictilisib -0.082 | [3] -0.058 | duvelisib 0.038 | gandotinib 0.03 | bafetinib 0.018 | [4] 0.037
